# According to PubChem BioAssay AID1645838 (ICCB-Longwood Screening Facility, Harvard Medical School, 2021):
# “And” between values parts separate entries of the source, which are not always exact repeats. Equal values may be shown once. The campaign covered roughly 2,000 compounds. About 100 (5%) were called active. Cut-off read from the data, not from the text of the source: active = z-score above about 2; inactive = the rest. Only a selection was taken, and actives are over-represented in it overall.
# Assay: modulators of mitochondrial supercomplex assembly, cell-based, luminescence, Hoechst nuclei count (AID 1645838);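 note: control cybrid cells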;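 for z-score: higher means more mitochondrial supercomplex formation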
# Conditions: Cells, luminescence/Hoechst cell count ratio, supercomplex reporter; for outcome: library stock 10 mM; for z-score: stronger effect = higher value; for cell count: measured here: cell number, Hoechst nuclei count
# [1] = library stock concentration (final well concentration not given) 80 uM
# [2] = library stock concentration (final well concentration not given) 400 uM
# [3] = library stock concentration (final well concentration not given) 2 mM
# [4] = library stock concentration (final well concentration not given) 46 uM
# [5] = library stock concentration (final well concentration not given) 278 uM
# [6] = library stock concentration (final well concentration not given) 1.67 mM
# [7] = library stock concentration (final well concentration not given) 10 mM
smiles,measurement,setting,value
CN(C)C1CCN(C(=O)c2ccc(NC(=O)Nc3ccc(-c4nc(N5CCOCC5)nc(N5CCOCC5)n4)cc3)cc2)CC1,outcome,,inactive; censored for cell count
same,z-score,[1],-0.0957 (inactive)
same,z-score,[2],0.581 (inactive)
same,z-score,[3],2.23 (active)
same,cell count,[1],5680
same,cell count,[2],4160
same,cell count,[3],1900
CC(C)CCC[C@@H](C)[C@H]1CC[C@H]2[C@@H]3CC(=O)[C@@]4(O)C[C@@H](O)CC[C@]4(C)[C@H]3CC[C@]12C,z-score,,0.076 (inactive)
same,cell count,,4620
CN(CC=CC#CC(C)(C)C)Cc1cccc2ccccc12,z-score,[4],-0.128 (inactive)
same,z-score,[5],-0.114 (inactive)
same,z-score,[6],-0.2 (inactive)
same,z-score,[7],-0.286 (inactive)
same,cell count,[4],4930
same,cell count,[5],4830
same,cell count,[6],5350
same,cell count,[7],5180
CCCCCCCCC#CCCCCCCCC(=O)c1nc2ncccc2o1,z-score,,-0.992 (inactive)
same,cell count,,5900
CCOC(=O)C(N)Cc1ccc(-c2cc(OC(c3ccc(Cl)cc3-n3ccc(C)n3)C(F)(F)F)nc(N)n2)cc1 (stereo not drawn),z-score,[4],-0.503 (inactive)
same,z-score,[5],-0.649 (inactive)
same,z-score,[6],-0.638 (inactive)
same,z-score,[7],1.7 (inactive)
same,cell count,[4],6360
same,cell count,[5],6270
same,cell count,[6],6660
same,cell count,[7],2760
CCCCCCCCCCCCCCCCOC[C@H](COP(=O)([O-])OCC[N+](C)(C)C)OC(=O)NC,z-score,,-1.68 (inactive)
same,cell count,,5690
O=C(c1cc(Cc2n[nH]c(=O)c3ccccc23)ccc1F)N1CCN(C(=O)C2CC2)CC1,z-score,[1],-0.363 (inactive)
same,z-score,[2],-0.127 (inactive)
same,z-score,[3],0.0622 (inactive)
same,z-score,[7],2.51 (active)
same,cell count,[1],6190
same,cell count,[2],5590
same,cell count,[3],5940
same,cell count,[7],3720
Nc1ccccc1NC(=O)c1ccc(CNC(=O)OCc2cccnc2)cc1,z-score,,5.22 (active)
same,z-score,[4],-0.106 (inactive)
same,z-score,[5],-0.0587 (inactive)
same,z-score,[6],4.46 (active)
same,z-score,[7],13.5 (active)
same,cell count,,4300
same,cell count,[4],4680
same,cell count,[5],4820
same,cell count,[6],3240
same,cell count,[7],1730
CC(C)(C)c1ccc(S(=O)(=O)NCc2ccc(C(=O)Nc3cccnc3)cc2)cc1,z-score,[1],-0.216 (inactive)
same,z-score,[2],0.0762 (inactive)
same,z-score,[3],0.362 (inactive)
same,z-score,[7],0.0219 (inactive)
same,cell count,[1],6170
same,cell count,[2],5130
same,cell count,[3],2500
same,cell count,[7],1690
O=C(NCc1cccnc1)c1ccc(CNS(=O)(=O)c2ccc(F)cc2)cc1,z-score,[1],-0.0415 (inactive)
same,z-score,[2],-0.565 (inactive)
same,z-score,[3],-0.611 (inactive)
same,z-score,[7],-0.531 (inactive)
same,cell count,[1],5120
same,cell count,[2],5290
same,cell count,[3],5220
same,cell count,[7],4960
O=c1cc(-c2cccc3c2Sc2ccccc2S3)oc(N2CCOCC2)c1,z-score,[4],-0.163 (inactive)
same,z-score,[1],-0.486 (inactive)
same,z-score,[5],-0.0765 (inactive)
same,z-score,[2],-0.335 (inactive)
same,z-score,[6],-0.27 (inactive)
same,z-score,[3],-0.523 (inactive)
same,z-score,[7],0.302 (inactive) and 0.32 (inactive)
same,cell count,[4],6030
same,cell count,[1],4590
same,cell count,[5],5590
same,cell count,[2],4700
same,cell count,[6],5740
same,cell count,[3],4720
same,cell count,[7],3610 and 4370
CC1CN(CC(=O)Nc2ccc3c(c2)Cc2cccc(-c4cc(=O)cc(N5CCOCC5)o4)c2S3)CC(C)O1 (stereo not drawn),z-score,[1],-0.376 (inactive)
same,z-score,[2],-0.656 (inactive)
same,z-score,[3],0.69 (inactive)
same,z-score,[7],4.45 (active)
same,cell count,[1],6150
same,cell count,[2],6090
same,cell count,[3],4680
same,cell count,[7],1840
CCCCCCCCCCCCCCCCCCCCCC(=O)NCCO,z-score,,0.434 (inactive)
same,cell count,,5500
O=C(O)CCC/C=C\C[C@H]1[C@@H](/C=C/[C@@H](O)CCc2ccccc2)[C@H](O)C[C@@H]1O,z-score,,-0.319 (inactive)
same,cell count,,5160
CCCCCC(=O)Nc1c(C)cc(Br)cc1C,z-score,[1],0.207 (inactive)
same,z-score,[2],0.413 (inactive)
same,z-score,[3],-0.729 (inactive)
same,z-score,[7],-0.28 (inactive)
same,cell count,[1],4910
same,cell count,[2],4850
same,cell count,[3],5330
same,cell count,[7],4660
O=C(CCCCc1ccccc1)C(F)(F)C(F)(F)F,z-score,,-0.184 (inactive)
same,cell count,,5310
CC(=O)N[C@@H](CSC/C=C(\C)CC/C=C(\C)CC/C=C(\C)CCC=C(C)C)C(=O)O,z-score,,1.41 (inactive)
same,cell count,,5420
CCC(CO)Nc1nc(NCc2ccccc2)c2ncn(C(C)C)c2n1 (stereo not drawn),z-score,[1],-0.719 (inactive)
same,z-score,[2],-0.53 (inactive)
same,z-score,[3],-0.509 (inactive)
same,z-score,[7],0.143 (inactive)
same,cell count,[1],5300
same,cell count,[2],4780
same,cell count,[3],4590
same,cell count,[7],3210
NC(=O)c1cnc(NCCc2ccc(O)c(Cl)c2)nc1NCc1ccccc1,outcome,,inactive; censored for cell count
same,z-score,[4],-1.13 (inactive)
same,z-score,[5],-0.967 (inactive)
same,z-score,[6],6.17 (active)
same,cell count,[4],7430
same,cell count,[5],6770
same,cell count,[6],1590
Cn1cnc2c(NCc3ccccc3)nc(NCCO)nc21,z-score,,0.158 (inactive)
same,cell count,,4830
